In the library only some 10% were active in any assay of this set; here they are far more common.
Lamin A splicing: changes lamin A minigene splicing in HeLa cells. Potency, µM (top dose mostly 46.1 µM), inactives show at the top dose ratio change, negative = inhibition, usual class: inhibitors. 200,000 tested, 0.01% active. HeLa LMNA splicing GFP/RFP minigene ratio, 48 h; active means well fitted inhibition curve with a large enough effect in the signal ratio, with a control signal flat, not every such curve was filed as active; inconclusive means small, poorly fitted or top-dose-only effect, or effect the other way, or a change in a side signal; the % refers to the signal ratio; further: potency means the concentration at half of the fitted maximal effect; on the % scale 0 is the no-effect control and ±100 the full control effect
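Read-out is the ratio of GFP to DsRed2 object intensity, acquired by 488 nm laser-scanning cytometry on HeLa lamin A-EGFP minigene reporter cells. Compound incubation 48 hrs at 37 °C in Opti-MEM with 2% FBS; DMSO 0.5% final.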
Luc counter: Kinase-Glo luciferase inhibition (counter-screen) | Potency, µM (top dose mostly 38.3 µM), without a hit: at the top dose activity change, negative = inhibition, hits mostly inhibitors | 200,000 tested, 0.28% active | Kinase-Glo luciferase, ATP luminescence, 8 min; active means well fitted inhibition curve with a large enough effect; inconclusive means small, poorly fitted or top-dose-only effect; further: potency means the concentration at half of the fitted maximal effect; on the % scale 0 is the no-effect control and ±100 the full control effect; nearly all actives have a fitted effect of over 60% in size
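Light output from Kinase-Glo luciferase with luciferin and 10 uM ATP in 50 mM imidazole pH 7.2, KCl, MgCl2, Tween 20, BSA; compound pin-delivered, 8-min ambient incubation, then luminescence read.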
ALDH1A1 inh-1: inhibitors of human aldehyde dehydrogenase 1A1; Purified ALDH1A1, NADH fluorescence, propionaldehyde substrate; P00352; 220,000 tested, 7.3% active; AID 1030; Potency, µM (top dose mostly 75.3 µM), without a hit: at the highest dose activity, negative = inhibition, hits mostly inhibitors;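 further: potency means the concentration at half of the fitted maximal effect; plate controls were no enzyme wells and a reference inhibitor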
IMPase inh: membrane-permeable compound that blocks inositol monophosphatase | CHO-M1 cells, IP1 accumulation, HTRF TR-FRET ratio | inhibition (IP1 accumulation), % at 46.1 µM | 120,000 tested, under 10 active | AID 901; active means well fitted curve in the direction sought with a large enough effect in the signal ratio, not every such curve was filed as active; inconclusive means small, poorly fitted or top-dose-only effect, or a change in a side signal; inactive means no such curve, though single readings can be large or run the other way; the % refers to the signal ratio;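 further: cells stimulated with carbachol in lithium chloride buffer; plate controls were DMSO basal wells for no effect and reference inhibitor wells for full effect; higher means more IMPase inhibition seen as more IP1 and lower FRET ratio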
Target sequence (P97697 whole entry, looked up): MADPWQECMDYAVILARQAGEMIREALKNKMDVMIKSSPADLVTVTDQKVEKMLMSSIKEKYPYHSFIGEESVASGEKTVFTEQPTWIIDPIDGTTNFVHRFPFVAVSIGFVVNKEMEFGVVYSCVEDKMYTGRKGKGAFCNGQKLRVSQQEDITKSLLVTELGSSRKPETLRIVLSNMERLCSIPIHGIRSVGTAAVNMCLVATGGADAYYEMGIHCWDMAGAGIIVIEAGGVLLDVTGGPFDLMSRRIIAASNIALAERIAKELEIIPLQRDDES
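Elevated IP1 in lysates lowers TR-FRET signal (665/620 ratio and 620 channel reported). Cells were CHO-M1, given carbachol (50 uM as added) plus 50mM LiCl, pH 7.4, 30 min, 37C; compounds titrated up to 46 uM; AC50 by Hill equation.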
PNC assembly inh: blocks assembly of the perinucleolar compartment; 140,000 tested, 3.1% active; PC3M PTB-GFP, PNC prevalence imaging, 16 h; active compounds read low; activity change (PNC), negative = inhibition, % at 10 µM;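 active means readout at or below -70, meaning at least 70% loss of cells showing the perinucleolar compartment, a nuclear body marking cancer cells; inconclusive means readout between -30 and a set limit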;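 further: plate controls were DMSO wells for no effect and camptothecin positive control wells for full effect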
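Read-out is percentage of cells bearing a perinucleolar compartment, from automated 20x imaging of fixed, Hoechst-stained PC3M PTB-GFP cells. Cells were seeded 4 h, then exposed 16 h to compound (23 nl of library stock) in duplicate plates.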
HPGD inh: inhibitors of human 15-hydroxyprostaglandin dehydrogenase (HPGD) | 150,000 tested, 4.3% active | AID 894 | Potency, µM, for inactives: at the highest dose activity change, negative = inhibition, usual class: inhibitors | purified HPGD, NADH fluorescence kinetic, PGE2 substrate; further: potency means the concentration at half of the fitted maximal effect; on the % scale 0 is the no-effect control and ±100 the full control effect
Target sequence (P15428 whole entry, looked up): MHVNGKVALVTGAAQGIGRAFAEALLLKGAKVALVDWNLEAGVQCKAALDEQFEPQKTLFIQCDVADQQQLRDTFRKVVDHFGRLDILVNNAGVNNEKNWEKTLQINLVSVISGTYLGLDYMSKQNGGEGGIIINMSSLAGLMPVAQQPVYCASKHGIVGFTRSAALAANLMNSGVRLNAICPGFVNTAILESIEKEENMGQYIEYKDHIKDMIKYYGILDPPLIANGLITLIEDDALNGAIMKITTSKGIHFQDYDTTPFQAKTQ
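NADH formation kinetics: reaction with 30 uM PGE2 and 1 mM NAD+ (final), 20 nM enzyme, Tris-HCl pH 8 with Tween 20, after 15 min compound preincubation at room temperature. Fluorescence change, last versus first of five reads.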
ALDH1A1 inh-2: Inhibits human ALDH1A1, confirmation and counter-screen; shares compounds with ALDH1A1 inh-1; purified ALDH1A1, NADH fluorescence, propionaldehyde/NAD+; Potency, µM (titrated, usually from 57.1 µM), without a hit: at the highest dose activity change, negative = inhibition, actives largely listed as inhibitors; 90 tested, 90% active; AID 493210; calls by dose curve
Active calls of the source: *; ? = inconclusive; / = no result shown; [ ] = another dose, or the depositor's remark. Unless noted, the call rests on the fitted dose curve; in most records, active means well fitted inhibition curve with a large enough effect (not every such curve was filed as active); inconclusive means small, poorly fitted or top-dose-only effect, or another doubt; inactive means no such curve, though single readings can be large or run the other way.

SMILES | Lamin A splicing | Luc counter | ALDH1A1 inh-1 | IMPase inh | PNC assembly inh | HPGD inh | ALDH1A1 inh-2
Cc1ccc(-n2cc(C(=O)c3cc(Cl)ccc3O)cc(C#N)c2=O)cc1 | ? | 0% | 5% | / | -17 | -23% | /
O=C(Nc1ccc2nc(SCCOc3ccccc3Cl)sc2c1)c1cccs1 | 7%[46 µM] | / | / | / | / | / | /
COC(=O)c1sc2cccc(F)c2c1S(=O)(=O)Nc1cc(C)c(Cl)cc1OC | -15%[46 µM] | / | / | / | / | / | /
CCc1ccc(C(=O)COC(=O)c2cccs2)cc1 | 0% | ? | ? | 4 | -12 | ? | /
O=C(c1ccncc1)N1CCC2(CCCN(c3ncccn3)C2)CC1 | / | -1% | 8% | / | / | -17% | /
Cc1c(Cl)cccc1NC(CC(=O)c1ccccc1)C(=O)O (centres undefined) | ? | 0% | 0.32µM* | / | -83* | -16% | -21%
CCOc1ccccc1C(=O)Nc1cc2c(cc1N1CCCCC1)n(C)c(=O)n2C | / | / | / | 20 | / | / | /
O=C(CN1C(=O)C(=O)c2ccccc21)NCCc1ccccc1 | / | -1% | 0.089µM* | / | / | / | 0.063µM*
CCOc1ccc(NC(=O)CN2CCN(CC(=O)c3ccc(OCC)cc3)CC2)cc1 | 10% | -1% | 1.4µM* | -1 | 4 | -20% | 4.5µM*
O=C1O/C(=C/Br)CCC1c1cccc2ccccc12 (centres undefined) | ? | -2% | 0.5µM* | / | / | 20µM* | 0.63µM*
COCCNC(=S)Nc1ccc([N+](=O)[O-])cc1C | / | 6% | ? | / | / | / | /
CCC(Sc1nc2cc(OC)c(OC)cc2c(=O)n1Cc1ccco1)C(=O)NCCOC (centres undefined) | -4% | 1% | 0.79µM* | 5 | 17 | -12% | 0.25µM*
CC(C)c1nc(N(C)S(C)(=O)=O)nc(-c2ccc(F)cc2)c1/C=C/C(O)CC(O)CC(=O)O (centres undefined) | ? | -2% | 0.22µM* | / | / | -5% | 0.13µM*
N.N.N.N.N.N.N.N.N.N.N.N.N.N.O.O.[Cl-].[Cl-].[Cl-].[Cl-].[Cl-].[Cl-].[Ru].[Ru].[Ru] | ? | -11% | -6% | / | / | -9% | /
CCOC(=O)N1CCN(Cc2nc3c(c(=O)n(C)c(=O)n3C)n2Cc2cccc3ccccc23)CC1 | ? | 15% | 0.1µM* | 10 | 22 | -6% | 0.04µM*
CCc1ccccc1NC(=O)C1CCN(C(=O)N2CC(C)Oc3ccc(Cl)cc32)CC1 (centres undefined) | 9%[46 µM] | / | / | / | / | / | /
CCOC(=O)N1CCN(Cc2nc3c(c(=O)n(C)c(=O)n3C)n2Cc2cccc(C)c2)CC1 | 3% | -2% | 0.079µM* | 8 | 18 | -13% | 0.063µM*
CCc1ccc(NC(=O)C(CC)Sc2nc3cc4c(cc3c(=O)n2Cc2ccco2)OCO4)cc1 (centres undefined) | 20% | -2% | 0.4µM* | -5 | -17 | -8% | 0.22µM*
O=C(NNc1ccccc1[N+](=O)[O-])Nc1ccccc1 | -7% | -5% | ? | -3 | 12 | -13% | /
O=C(CN(Cc1ccccc1)C(=O)c1cc2c(s1)CCC2)NCc1cccs1 | 1% | -2% | 0.45µM* | 11 | 30 | -1% | 0.071µM*
O=C1C(=O)N(Cc2ccc(Cl)c(Cl)c2)c2ccccc21 | / | -2% | 0.05µM* | 3 | / | -27% | 0.079µM*
O=C(O)C[C@H](Sc1ccccc1)c1ccccc1 | / | -3%[7.66 µM] | 5%[13.5 µM] | / | / | -6% | /
O=C(CN1C(=O)CSc2ccc(S(=O)(=O)N3CCCCC3)cc21)NCc1ccc(F)cc1Cl | -6%[46 µM] | / | / | / | / | / | /
CCN(CC)C(=O)CN1C(=O)C(=O)c2ccccc21 | 14%[46 µM] | 0% | 0.02µM* | / | / | / | 0.089µM*
CCCCC/C=C\C/C=C\CCCCCCCCCC(=O)NC(C)C(=O)O (centres undefined) | / | 1% | 1% | / | / | -5% | /
